From PubChem BioAssay AID1159580 (chemical genetic matrix, 2015)
Where “and” joins values, the source holds several entries; their conditions need not be identical. Equal values may be shown once. Among all 5,500 compounds or so, about 2,000 (36%) were called active. Inconclusive results (about 18%) are left out. Rule as the data show it: active = normalized growth mostly below about 0.91 (no sharp cut-off); inconclusive = no clear call, values can overlap the other calls; inactive = mostly above about 0.92. The list shows a part of the results.

Test: chemical genetic growth profiling, strain panel (AID 1159580);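 also: tested at 20 µM; growth read once vehicle control cultures reached saturation at 30 °C; 1 = growth at the plate median or of vehicle wells; lower values mean less growth of the strain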
Conditions: S. cerevisiae deletion strains, growth OD

Measured: normalized growth

Cc1cc(C(C)(C)C)cc(C)c1CC1=NCCN1
inactive: locus YAL013W, strain DEP1, hits give low values 1.02 and 0.999 | locus YAL021C, strain ccr4, hits give low values 0.987 | locus YAL026C, strain drs2, hits give low values 0.986 | locus YAL030W, strain snc1, hits give low values 1 | locus YAL040C, strain CLN3, hits give low values 0.976 | locus YBL061C, strain skt5, hits give low values 0.999 | locus YBR009C, strain hhf1, hits give low values 0.957 | locus YBR021W, strain FUR4, hits give low values 1.02 | locus YBR023C, strain chs3, hits give low values 1.01 | locus YBR171W, strain sec66, hits give low values 1.01 | locus YBR229C, strain ROT2, hits give low values 1.01 | locus YBR231C, strain swc5, hits give low values 1 | locus YBR279W, strain paf1, hits give low values 0.993 | locus YCL011C, strain gbp2, hits give low values 0.988 | locus YCL016C, strain dcc1, hits give low values 0.99 | locus YCL029C, strain bik1, hits give low values 1.01 | locus YCL061C, strain MRC1 (second series), hits give low values 0.999 | locus YCL061C, strain MRC1, hits give low values 1.02 | locus YCL069W, strain vba3, hits give low values 1 | locus YCR088W, strain abp1, hits give low values 0.996 | locus YDL005C, strain med2, hits give low values 1.01 | locus YDL035C, strain GPR1, hits give low values 1.03 | locus YDL040C, strain nat1, hits give low values 1 | locus YDL074C, strain BRE1, hits give low values 1.02 | locus YDL101C, strain DUN1, hits give low values 1.01 | locus YDL134C, strain PPH21, hits give low values 1.02 | locus YDL185W, strain tfp1, hits give low values 1.01 | locus YDL192W, strain arf1, hits give low values 1.01 | locus YDR001C, strain nth1, hits give low values 1.01 | locus YDR069C, strain doa4, hits give low values 1.02 | locus YDR101C, strain arx1, hits give low values 1 | locus YDR137W, strain rgp1, hits give low values 0.994 | locus YDR150W, strain NUM1, hits give low values 1.02 | locus YDR159W, strain sac3, hits give low values 0.941 | locus YDR162C, strain NBP2, hits give low values 1.01 | locus YDR195W, strain ref2 1.01 | locus YDR297W, strain sur2, hits give low values 1 | locus YDR318W, strain mcm21, hits give low values 0.995 | locus YDR334W, strain swr1, hits give low values 0.993 | locus YDR335W, strain msn5, hits give low values 0.999 | locus YDR363W, strain ESC2, hits give low values 1 | locus YDR388W, hits give low values 1 | locus YDR392W, strain spt3, hits give low values 0.926 | locus YDR502C, strain sam2, hits give low values 0.998 | locus YEL003W, strain gim4, hits give low values 1.01 | locus YEL037C, strain rad23, hits give low values 1 | locus YEL061C, strain CIN8 (second series), hits give low values 0.997 | locus YEL061C, strain CIN8, hits give low values 1.02 | locus YER002W, strain NOP16, hits give low values 1 | locus YER015W, strain faa2, hits give low values 0.998 | locus YER016W, strain bim1, hits give low values 0.973 | locus YER110C, hits give low values 0.994 | locus YER111C, strain swi4, hits give low values 1 | locus YER155C, strain BEM2 (second series), hits give low values 1.02 | locus YER155C, strain BEM2, hits give low values 1.01 | locus YER167W, strain BCK2, hits give low values 1.01 | locus YFR010W, strain ubp6, hits give low values 1.02 | locus YGL078C, strain dbp3, hits give low values 1 | locus YGL086W, strain mad1, hits give low values 1 | locus YGL167C, strain pmr1, hits give low values 1 | locus YGL173C, strain kem1, hits give low values 1.02 | locus YGL227W, strain vid30, hits give low values 1 | locus YGL240W, strain doc1, hits give low values 1.03 | locus YGL248W, strain PDE1, hits give low values 1 | locus YGL253W, strain hxk2, hits give low values 0.977 | locus YGR078C, strain PAC10, hits give low values 1.01 | locus YGR135W, strain pre9, hits give low values 1 | locus YGR229C, strain SMI1, hits give low values 1.02 | locus YGR252W, strain gcn5, hits give low values 0.951 | locus YHR013C, strain ard1, hits give low values 0.971 | locus YHR027C, strain rpn1, hits give low values 0.993 | locus YHR030C, strain SLT2, hits give low values 1.02 and 1.01 | locus YHR079C, strain IRE1 (second series), hits give low values 0.995 | locus YHR079C, strain IRE1, hits give low values 1.01 | locus YHR094C, strain hxt1, hits give low values 1 | locus YHR129C, strain ARP1, hits give low values 1.01 | locus YHR142W, strain chs7, hits give low values 1.02 | locus YHR200W, strain rpn10, hits give low values 1 | locus YIL066C, strain RNR3, hits give low values 1.02 | locus YIL073C, strain SPO22, hits give low values 1.04 | locus YIL125W, strain kgd1, hits give low values 0.997 | locus YIR030C, strain dcg1, hits give low values 1 | locus YJL092W, strain hpr5, hits give low values 1.02 | locus YJL095W, strain BCK1 (second series), hits give low values 1.01 | locus YJL095W, strain BCK1, hits give low values 1.01 and 0.982 | locus YJL115W, strain asf1, hits give low values 0.985 | locus YJL129C, strain trk1, hits give low values 1.02 | locus YJL134W, strain LCB3, hits give low values 1.01 | locus YJL154C, strain vps35, hits give low values 1.01 | locus YJL164C, strain tpk1, hits give low values 0.98 | locus YJL166W, strain qcr8, hits give low values 1.03 | locus YJL168C, strain set2, hits give low values 0.998 | locus YJL187C, strain SWE1 (second series), hits give low values 1.03 | locus YJR043C, strain POL32, hits give low values 1 | locus YJR066W, strain TOR1, hits give low values 0.937
